Shown are actives, neighbours in structure and some others; about 3.2% of the full set was active somewhere.
Tau fluor counter = Counterscreen qHTS for Inhibitors of Tau Fibril Formation, Fluorescence Polarization; tau K18 P301L Alexa594 fluorescence, heparin fibrillization; hit rate 0.93% among 280,000; Potency, µM (doses to about 57.7 µM), inactives show at the highest dose activity change, negative = decrease; also: nearly all actives have a fitted effect of over 55% in size
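Human tau K18 P301L (15 uM unlabeled, 0.24 uM Alexa 594-labeled) in 100 mM sodium acetate pH 7 with 20 uM heparin, 6 hr at 37 C. ThT 30 uM added, 1 hr ambient; Alexa 594 FP and total fluorescence read at 555/632 nm.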
Tau fibril FP = qHTS for Inhibitors of Tau Fibril Formation, Fluorescence Polarization; K18 P301L tau heparin fibrillization, Alexa594 FP, 6 h; Potency, µM (titrated, usually from 57.7 µM), for inactives: top-dose activity, negative = inhibition, usual class: inhibitors; hit rate 0.39% among 280,000; AID 1468, 2008; also: nearly all actives have a fitted effect of over 55% in size
Target sequence (P10636 561-689 P618L limits assumed): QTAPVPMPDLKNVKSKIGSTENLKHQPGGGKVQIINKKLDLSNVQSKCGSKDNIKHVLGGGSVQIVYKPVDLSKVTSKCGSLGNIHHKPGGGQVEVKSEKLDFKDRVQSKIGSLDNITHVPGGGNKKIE
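Compound effects on tau fibrillization are measured by Alexa 594 fluorescence polarization (ex 555, em 632 nm). K18 P301L tau is used at 15 uM with 0.24 uM labeled tracer, and 20 uM heparin induces aggregation over 6 hr at 37 C.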
GoLoco inh red = qHTS Assay for Inhibitors of RGS12 GoLoco Motif Activity (Red Fluorophore) | Guanine nucleotide-binding protein G(i) subunit alpha-1 (Homo sapiens), P63096 | Gai1:RGS12 GoLoco peptide FP, rhodamine, 10 min | Potency, µM (series often up to 61.6 µM), for the others: top-dose activity, negative = inhibition, usual class: inhibitors | hit rate 0.44% among 230,000; active = well fitted inhibition curve with a large enough effect, not every such curve was filed as active; inactive = no such curve, though single readings can be large or run the other way; also: nearly all actives have a fitted effect of over 30% in size
TRb-SRC2 inh = qHTS for Inhibitors of the Interaction of Thyroid Hormone Receptor and Steroid Receptor Coregulator 2. Thyroid hormone receptor beta (Homo sapiens), P10828. TRbeta-SRC2 peptide binding, fluorescence polarization; receptor liganded with 1 µM T3. Potency, µM (highest dose often 106 µM), inactives show top-dose activity change, negative = inhibition, usual class: inhibitors. hit rate 0.065% among 280,000;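 also: plate controls were bound peptide for no effect and peptide without receptor for full effect; nearly all actives have a fitted effect of over 50% in size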
Target sequence (P10828 whole entry, looked up): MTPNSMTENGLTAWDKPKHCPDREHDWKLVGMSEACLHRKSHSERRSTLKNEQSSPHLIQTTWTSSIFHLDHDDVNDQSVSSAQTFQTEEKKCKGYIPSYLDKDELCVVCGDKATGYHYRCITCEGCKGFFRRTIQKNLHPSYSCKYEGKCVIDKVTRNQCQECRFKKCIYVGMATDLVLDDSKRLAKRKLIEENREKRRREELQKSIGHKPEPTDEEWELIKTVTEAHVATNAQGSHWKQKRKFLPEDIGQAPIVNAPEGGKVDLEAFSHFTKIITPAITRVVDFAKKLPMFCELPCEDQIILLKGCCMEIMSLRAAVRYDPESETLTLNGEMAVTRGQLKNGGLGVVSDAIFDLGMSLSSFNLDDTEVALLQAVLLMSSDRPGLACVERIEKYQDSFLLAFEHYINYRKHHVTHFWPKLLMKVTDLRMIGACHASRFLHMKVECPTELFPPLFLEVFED
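Binding of a 20-amino-acid Texas Red SRC2 peptide (20 nM) to TRb ligand-binding domain (0.6 uM) with agonist T3 at 1 uM was followed by fluorescence polarization after a 5 hr room-temperature incubation.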
TexasRed fluor = Total Fluorescence Counterscreen for Inhibitors of the Interaction of Thyroid Hormone Receptor and Steroid Receptor Coregulator 2. TRb/SRC2 Texas Red total fluorescence interference. Potency, µM (series often up to 106 µM), for inactives: top-dose fluorescence change, negative = quenching. hit rate 0.29% among 280,000; active = well fitted curve in either direction with a large enough effect; inconclusive = small, poorly fitted or top-dose-only effect
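Human TRβ ligand-binding domain (0.6 uM) and Texas Red SRC2 peptide (20 nM) in Tris buffer with 1 uM T3 and 5% DMSO were incubated with pinned compound for 5 hr at ambient temperature. Total fluorescence was computed as S + 2P (555/632 nm).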
Tau ThT inhib = qHTS for Inhibitors of Tau Fibril Formation, Thioflavin T Binding; Microtubule-associated protein tau (Homo sapiens), P10636; recombinant tau K18 P301L (four-repeat tau fragment), heparin-induced fibrillization, ThT fluorescence; Potency, µM (titrated, usually from 57.4 µM), without a hit: at the top dose activity, negative = inhibition, hits mostly inhibitors; hit rate 2.1% among 270,000; AID 1460, 2008; also: nearly all actives have a fitted effect of over 55% in size
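Aggregation was driven by heparin (20 uM final) acting on recombinant tau […] bearing P301L in 100 mM sodium acetate pH 7; fibrils were detected with Thioflavin T.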
* = called active by the depositor; u = inconclusive; x = no result shown; ! = not confirmed by another sample; [ ] = another dose, or the depositor's remark. Unless noted, calls follow the shape of the dose curve; as a rule, active = well fitted curve in the direction sought with a large enough effect; inconclusive = small, poorly fitted or top-dose-only effect, or another doubt; inactive = no such curve, though single readings can be large; an effect the other way counts as inactive or inconclusive. Unless noted, % is scaled to controls: 0 for no effect and ±100 for the full control effect; potency is read from the fitted curve at half-maximal effect.

SMILES	Tau fluor counter	Tau fibril FP	GoLoco inh red	TRb-SRC2 inh	TexasRed fluor	Tau ThT inhib
CC[C@H](C)[C@H](NC(=O)[C@H](Cc1ccc(O)cc1)NC(=O)[C@@H](NC(=O)[C@H](CCCN=C(N)N)NC(=O)[C@@H](N)CC(=O)O)C(C)C)C(=O)N[C@@H](Cc1ccc(N)cc1)C(=O)N1CCC[C@H]1C(=O)N[C@@H](Cc1ccccc1)C(=O)O	x	x	x	1%	-17%	x
COc1ccc(OC/C(O)=C(\C#N)c2nc3ccccc3[nH]2)cc1	-9%	-3%	-6%	-14%	1%	-19%
C[C@](O)(c1ccccc1)c1nccc2ccccc12	x	x	-2%[14.2 µM]	x	x	x
Cc1nnc(SCC(=O)Nc2ccc(Br)cc2)[nH]c1=O	-4%	-2%	x	-17%[53 µM]	45µM*[quencher]	11%
CCc1ccc[n+](-c2[nH]c(=O)sc2/C=N/N=C(\[O-])CCn2c3ccccc3c3ccccc32)c1	u	4%	11%	-11%	-3%	16µM*
O=C1/C(=C/c2cccnc2)CC/C1=C\c1cccnc1	0%	-3%	5%	-3%	-2%	u
Cc1sc2ccccc2[n+]1CCC(=O)O	x	x	4%[14.2 µM]	x	x	x
CS(=O)(=O)N1CCc2cc(C(=O)Nc3ccc(Cl)c(C(F)(F)F)c3)ccc21	u	20µM*	x	3%	1%	17%
COC(=O)C1=C(C)N(Cc2ccccc2)C(=O)/C1=C\c1ccco1	u	-12%	11%	-14%	1%	16µM*
CC1CCN(c2ccc(NC(=S)NC(=O)c3ccc(-c4cccc([N+](=O)[O-])c4)o3)cc2)CC1	u	-4%	15%	12%	0%	2µM*
CCOCCCNC(=O)/C(C#N)=C/c1cc(OC)c(O)c([N+](=O)[O-])c1	-11%	10%	9%	-13%	-1%	14µM*
COc1ccc(C(=O)OCC[N+]2(C)CCCCC2)cc1	-1%	-2%	13µM*	2%	-1%	-1%
C(=N\Nc1nc2ccccc2[nH]1)/c1ccccc1	-11%	8%	18%	-8%	-4%	u
CC1=C(C)/C(=N\OS(=O)(=O)c2ccc(C)cc2)C=CC1=O	u	16µM*	-6%	-1%	1%	10µM*
COC(=O)[C@H](Cc1ccccc1)NC(=O)O[C@H]1C(=O)c2cc(OC)ccc2O[C@@H]1c1ccc(OC)c(Br)c1	-8%	2%	-2%	0%	-1%	-13%
CCC1CN(C(=O)N2CCC(C(=O)N(C)Cc3ccccc3)CC2)c2ccccc2O1 (stereo unspecified)	-14%	-7%	x	-3%	-10%	4%
Nc1cc(N2CCCCC2)c(Cl)cc1[N+](=O)[O-]	u	-2%	-4%	6%	-2%	13µM*
CCc1cccc2c(C(=O)COC(=O)c3ccc([N+](=O)[O-])s3)c[nH]c12	11µM*[quencher]	-8%	4%	5%	-1%	7.1µM*
CC1(OC(=O)CCc2ccccc2)C(=O)C=C2C=C(c3ccc(C#N)cc3)N(Cc3ccccc3)C=C2C1=O (stereo unspecified)	-3%[11.6 µM]	u	-1%[14.2 µM]	3%[11.2 µM]	0%[11.2 µM]	8.9µM*!
O=C(O)c1ccc(C(=O)C(=O)c2ccccc2)cc1	9%	3%	13%	4%	4%	-3%
O=C(Nc1ccc(F)cc1)Nc1csc2c1CCCC2	7.1µM*[quencher]	-16%	x	4%	-1%	u
COc1cccc(C2C3=C(N=c4s/c(=C\c5cccc(O)c5)c(=O)n42)c2ccccc2CC3)c1OC (stereo unspecified)	u	22µM*	3%	6%	-24%	u
CCOC(=O)C1CCN(C(=O)Nc2ccc3nc(-c4ccco4)c(-c4ccco4)nc3c2)CC1	u	u	12%	3%	u	3.2µM*
CCOC(=O)c1c(NC(C)=O)c2c3c(sc2n1Cc1nc(-c2cccc(Cl)c2)oc1C)CCCC3	-17%	0%	x	-1%	-23%	-11%
CC1(C)C[C@](C)(C(=O)c2ccccc2)C=C1c1ccccc1	-6%	2%	6%	1%	-2%	-4%
SMILES	Tau fluor counter	Tau fibril FP	GoLoco inh red	TRb-SRC2 inh	TexasRed fluor	Tau ThT inhib
Oc1ccccc1-c1nc(NCC2CCCO2)c2ccccc2n1 (stereo unspecified)	u	u	-2%	-2%	-2%	u
Cc1cc2c(c(=O)o1)[C@H](O)[C@H]1O[C@@H]1C2=O	-27%[11.6 µM]	10%[11.6 µM]	x	0%[11.2 µM]	0%[11.2 µM]	u
COn1c2c(c3c4no[n+]([O-])c4ccc31)CCCC2	-17%	2%	14%	10%	0%	u
O=[N+]([O-])c1cc(Br)cc(/C=N/n2cnnc2)c1O	-2%	8%	12%	-3%	0%	8.9µM*
O=C(Cn1c(=O)c2cccn2c2ccccc21)NCCc1ccccc1	u	14µM*	x	3%	-2%	18%
COc1ccc(-c2nc3c(c4c2C[C@H](c2ccccc2)OC4)CN(S(=O)(=O)c2ccc(C)cc2)CC3)c(C)c1	6%[11.6 µM]	0%[11.6 µM]	3%[14.2 µM]	0%[11.2 µM]	-7%[11.2 µM]	8%[11.5 µM]
Cc1c(N=NC2=C(O)CCCC2=O)c(=O)n(-c2ccccc2)n1C	-28%	u	18µM*	4%	-3%	14µM*
COc1ccc(-c2csc(/C(C#N)=C\c3ccc(O)c([N+](=O)[O-])c3)n2)cc1OC	4.5µM*[quencher]	-5%	7%	1%	-17%	1.3µM*
S=C(NCCc1ccccc1)Nc1ccc(Nc2ccccc2)cc1	16µM*[quencher]	u	5%	-7%	-3%	u
CCOc1ccc(NC(=S)NNc2ccnc3cc(Cl)ccc23)cc1	u	-4%	-2%	-7%	-1%	13µM*
Nc1ccc(N2CCCCC2)cc1N1CCCCC1	u	u	23%	0%	24%	u
CCc1ccc(O)c(N=Cc2cccc(C)c2O)c1	u	-8%	37%	-2%	-6%	u
N#CC(=NCCO)C1=C(O)c2ccccc2C1=O	x	x	-5%[14.2 µM]	x	x	x
CC(C)Cn1nnnc1S(=O)(=O)CCc1ccccc1	3%	2%	-6%	3%	0%	9%
